# Assay results reported in ChEMBL document CHEMBL4513216, “Probing the Open Global Health Chemical Diversity Library for Multistage-Active Starting Points for Next-Generation Antimalarials” (ACS Infect Dis, 2020).
# In all, about 69,000 compounds went through this assay and about 8,600 (12%) showed an effect of 50% or more. The list comes from a sample in which strong results are over-represented; it also holds similar structures and randomly drawn compounds.
# Tested on: Plasmodium berghei
# Assay: Screen against P. berghei liver stage (PbLuc), transformed with Luciferase, at 10uM
# Format: functional, HepG2
# Conditions: tested at 10 uM
row,Structure (SMILES),INHIBITION
1,COC(=O)c1cccc(CNC(=O)CCC(F)(F)F)c1,4.68%
2,Cc1cc(C(=O)NC(C)Cc2ccccc2Cl)n(C)n1 (stereo not drawn),-39.3%
3,CCc1n[nH]c(C2CN(C(=O)c3ccc4c(c3)COC4)CCO2)n1 (stereo not drawn),-59.4%
4,CC(C)n1nc2c(cc1=O)CN(c1nc3ccccc3s1)CC2,35%
5,O=C(CN1CCCC1)N1CCCC(c2cc(=O)n3c(n2)CCCCC3)C1 (stereo not drawn),14.7%
6,O=C1CN(CC2CC2)Cc2nc(NCCc3ccccn3)sc21,23.4%
7,Cc1nc2ccccc2c(=O)n1CCC(=O)N1CCCCCC1,1.05%
8,O=C(c1ccnn1-c1ccc2ccccn12)N1CCOCC1,13.1%
9,O=C(NCc1ccc2c(c1)OCO2)c1ccc(N2CCCCC2)nn1,33.4%
10,CCc1nc(C2CCCN(C(=O)CN(C)S(C)(=O)=O)C2)no1 (stereo not drawn),51.3%
11,O=C(CC1COCCN1S(=O)(=O)c1ccccc1)NCc1ccccn1 (stereo not drawn),68.5%
12,CC(C)(C)OC(=O)Cn1nc(C2CC2)cc(C(F)(F)F)c1=O,32%
13,CN(Cc1nccn1CC(F)(F)F)C(=O)c1cccc(N(C)C)c1,-15.7%
14,CCOc1ccc(C2SCC(=O)Nc3c2c(=O)[nH]n3C(CC)CC)cc1 (stereo not drawn),-19.7%
15,CCC(=O)N(c1ccc(C(=O)OC)cc1C)C(C)C,20.9%
16,CCC(CC)C(=O)NCC1(NC(C)c2ccccc2)CCOCC1 (stereo not drawn),59.3%
17,CC(C)(C)c1cc(=O)n2c(n1)SCC(C(=O)NCc1ccccn1)C2 (stereo not drawn),29.1%
18,CC(C)c1nnc(CN2CCN(C(C)c3nc(C4CC4)no3)CC2)o1 (stereo not drawn),33.3%
19,Cc1nnc(NCCn2nc(C)c(Cl)c2C)o1,26.8%
20,Clc1ccc(CN2CCC(C3CCN(Cc4cccnc4)CC3)C2)cc1 (stereo not drawn),36.8%
21,c1csc(CN2C[C@H]3CCC[C@@]3(COCC3CCOCC3)C2)n1,49.7%
22,CCO[C@H]1CC[C@H]2[C@H]1OCCN2C(=O)c1nn(C)c2ccccc12,67.3%
23,Cc1cc(N(C)Cc2ncc[nH]2)nc(-c2ccccc2)n1,59.8%

row,Structure (SMILES),INHIBITION
1,CC(NC(=O)c1ccnc(C2CC2)n1)C1(N2CCOCC2)CCCC1 (stereo not drawn),-20.3%
2,O=C(NCC1CCS(=O)(=O)C1)c1ccc(NC(=O)c2ccco2)cc1 (stereo not drawn),18.6%
3,Nc1ccncc1-n1cc(CCO)cn1,33.3%
4,CC(C)(C)c1ncc(S(C)(=O)=O)c(C2CCCNC2)n1 (stereo not drawn),25.3%
5,COc1cccc(CNCCc2cc(F)cc3c2OCOC3)c1OC,30%
6,COc1cc(C(=O)N2CCO[C@H]3[C@H](OCC4CC4)CC[C@@H]32)ccc1F,30.5%
7,CCC(=O)c1cccc(S(=O)(=O)NC(C)C#N)c1 (stereo not drawn),54.4%
8,COc1ccc2c(ccn2CCC(=O)NCc2ccc(C(=O)O)cc2)c1,7.83%
9,Cn1cc(N2CCC3(CCN(S(=O)(=O)C4CC4)C3)C2=O)cn1 (stereo not drawn),15.1%
10,CS(=O)(=O)N1C[C@@H](Oc2ccccn2)[C@H]2OCCC[C@H]21,29%
11,O=C(c1ccncc1)N1CC[C@@H]2[C@@H](CC1)OCCN2c1cccnc1,12.1%
12,Nc1nccnc1C(=O)NCCCNc1ccc(C(F)(F)F)cn1,25.55%
13,COc1cc(CNc2cc(-c3nncn3C)ccn2)cc(OC)c1OC,53.4%
14,Cc1nn(-c2ncnc3[nH]cnc23)c2c1C(C(C)C)CC(=O)N2 (stereo not drawn),-21.2%
15,Cc1ccccc1CN1CCN(C(C)c2nc(C3CC3)no2)CC1 (stereo not drawn),5.7%
16,CCCN1CCN(C(=O)c2cncnc2C)[C@H]2CS(=O)(=O)C[C@H]21,51.2%
17,c1ccc2nc(N3CCCC3c3nnc4n3CCCCC4)cnc2c1 (stereo not drawn),42.8%
18,COc1cn(CC(N)=O)c(CSc2nccc(C)n2)cc1=O,64.3%
19,Fc1ccc(CN2CCC(c3nccnc3-n3ccnc3)CC2)cc1,37%
20,COc1cccc(NC(=O)c2cc3c([nH]c2=O)CCCC3=O)c1,-37.6%
21,COCCNC(=O)[C@H]1CN(c2ncccn2)C[C@H]2OCC[C@@H]12,55.5%
22,CC(=O)N(Cc1noc(C)n1)C1CCN(Cc2ccon2)C1 (stereo not drawn),65.5%
23,CC(C)CN1C[C@@H]2CN(C(=O)[C@H]3CCCO3)C[C@@H]2C1=O,17.4%

row,Structure (SMILES),INHIBITION
1,c1cc(CN2CCO[C@H]3[C@H](OCC4CCOCC4)CC[C@@H]32)co1,-34.9%
2,Cc1cnc(CN2CCN(C(C)c3nc(C4CC4)no3)CC2)cn1 (stereo not drawn),24.7%
3,O[C@@H]1CC(CNCc2cccc(Cl)c2)(COc2cccnc2)C[C@@H]1O (stereo partly drawn),37.4%
4,CS(=O)(=O)NCC1CCCCN1Cc1ccccc1C#N (stereo not drawn),-27.6%
5,O=C(NCCc1cccs1)N1CCCC2(CCC(=O)N(C3CC3)C2)C1 (stereo not drawn),9.87%
6,CCc1csc(C2CCCN(C(=O)c3ccncc3)C2)n1 (stereo not drawn),6.1%
7,CC(C)NC(=O)CN(C)CC(=O)Nc1ccnn1C(C)C1CC1 (stereo not drawn),-164%
8,Cn1cccc1C(=O)N1CC[C@H]2[C@@H]1CCC(=O)N2CC1CC1,54.1%
9,Cc1nn(C)c(N2CCOCC2)c1CNCc1cccnc1,32.2%
10,Cc1cc2nc(C(C)C)cc(N3CCC(O)CC3)n2n1,11.3%
11,COc1c(CNC2CCOc3c(Cl)cccc32)c(C(C)C)nn1C (stereo not drawn),-69%
12,N#Cc1ccsc1NC(=O)CCN1CCn2c(nnc2C2CC2)C1,-25.9%
13,CC(=O)c1ccccc1-c1nc(CC2CCN(C)CC2)no1,24.7%
14,CN1CCC(NC(=O)Nc2ccc(Cl)c(F)c2)C1=O (stereo not drawn),-6.39%
15,CCOc1ccc(CN2CCN(C(=O)c3ccc(C)n3C)CC2)cc1,74.8%
16,CC(=O)c1ccc(NC(=O)C(C)Cn2cc(Br)cn2)cc1 (stereo not drawn),-37.6%
17,Cc1noc(C)c1C(=O)N1C[C@@H]2COC[C@]2(COc2ccccn2)C1,18.5%
18,NCc1ccccc1Sc1ccc(O)cc1,39.4%
19,CN1CCN(C(=O)c2cc(NC(=O)c3ccccc3)n(C)n2)CC1,46.6%
20,CCS(=O)(=O)N(C)CCCNCc1c(C)nn(C)c1N(C)C,19.15%
21,COCCN1CCC2(CC1)CN(C(=O)C1CC1)c1ccc(F)cc12,34.6%
22,CCC(=O)N1CCC2(CC1)CN(C(C)=O)c1ccc(C)cc12,-47.5%
